Screens as filed in PubChem BioAssay.
Hits are enriched below; roughly 11% of the tested compounds scored in any of these assays.
VP16 counter – inhibits Gal4-VP16 luciferase reporter, ROR gamma counter-screen. hit rate 3.5% among 310,000. Potency, µM (doses to about 53.6 µM), for the others: at the highest dose activity, negative = inhibition, most hits filed as inhibitors. Drosophila S2 Gal4-VP16 UAS-luciferase, luminescence, 20 h. AID 2546;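 also: Gal4-VP16 expression switched on by copper sulfate through the metallothionein promoter; potency is read from the fitted curve at half-maximal effect; % is scaled to controls: 0 for no effect and ±100 for the full control effect; nearly all actives have a fitted effect of over 50% in size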
RORg inh – inhibitors of mouse ROR gamma transcriptional activity; P51450; Drosophila S2 Gal4-RORgamma UAS-luciferase reporter, 20 h; Potency, µM (doses to about 53.6 µM), for inactives: at the highest dose activity change, negative = inhibition, actives largely listed as inhibitors; hit rate 5.4% among 310,000; AID 2551; also: potency is read from the fitted curve at half-maximal effect; % is scaled to controls: 0 for no effect and ±100 for the full control effect; nearly all actives have a fitted effect of over 60% in size
Target sequence (P51450 whole entry, looked up, the tested form may be a part): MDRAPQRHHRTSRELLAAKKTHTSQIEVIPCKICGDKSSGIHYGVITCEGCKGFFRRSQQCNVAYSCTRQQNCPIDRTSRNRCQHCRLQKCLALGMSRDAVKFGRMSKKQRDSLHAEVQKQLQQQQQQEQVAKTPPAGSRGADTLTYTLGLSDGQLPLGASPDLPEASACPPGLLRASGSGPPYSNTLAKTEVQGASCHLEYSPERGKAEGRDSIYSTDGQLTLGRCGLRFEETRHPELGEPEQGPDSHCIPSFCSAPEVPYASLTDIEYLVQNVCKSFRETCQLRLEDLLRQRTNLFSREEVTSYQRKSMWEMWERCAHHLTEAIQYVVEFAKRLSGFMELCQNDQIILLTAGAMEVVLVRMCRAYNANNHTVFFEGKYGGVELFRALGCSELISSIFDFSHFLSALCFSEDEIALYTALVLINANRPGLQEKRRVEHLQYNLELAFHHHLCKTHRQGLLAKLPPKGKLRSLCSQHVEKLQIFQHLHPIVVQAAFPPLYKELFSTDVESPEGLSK
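Stably transfected Drosophila Schneider cells are the test system, with ROR gamma fused to Gal4 and luciferase under UAS control; luminescence is read after 20 hr of 700 uM copper sulfate induction at ambient temperature.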
IL-1B inflam inh – inhibitors of inflammasome signaling (IL-1 beta secretion) | hit rate 4.7% among 360,000 | THP-1 LPS/ATP IL-1B secretion, AlphaLISA, 16 h; stronger effect = lower value | activity change, % at 57.5 µM | AID 743279; in the data active = activity change below about -50%; inconclusive = mostly about -30% to -49%; also: % is scaled to controls: 0 for no effect and ±100 for the full control effect
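Secreted IL-1B measured by AlphaLISA bead assay after 16 h compound exposure of THP-1 cells; compounds (final up to 57.5 uM) added 1 h before LPS (250 ng/mL) and ATP (1.25 mM) stimulation; lower signal means less secretion.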
SW480 rerep – DNA re-replication induction in SW480 cells. hit rate 1.8% among 340,000. SW480 DNA re-replication, Hoechst DNA content imaging, 48 h. Potency, µM (top dose mostly 46.1 µM), without a hit: top-dose re-replication activation, hits mostly activators; also: potency is read from the fitted curve at half-maximal effect; % of control where 0% means no effect; nearly all actives have a fitted effect of over 55% in size
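Treated cells incubate 48 hr (37 C, 5% CO2), are stained 40 min with Hoechst, and nuclear fluorescence is enumerated; a rise in nuclei with high DNA signal marks re-replication.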
MCF10A rerep – inducers of DNA re-replication in MCF 10A breast cells | AID 624296 | MCF 10A DNA re-replication, Hoechst nuclear intensity, 48 h | hit rate 2.9% among 350,000 | Potency, µM (titrated, usually from 46.1 µM), for the others: top-dose activity, positive = re-replication, usual class: activators; also: potency is read from the fitted curve at half-maximal effect; % of control where 0% means no effect; nearly all actives have a fitted effect of over 50% in size
* marks the source's active call; other numbers are inactive results; ? = inconclusive; · = no result shown; [ ] = dose if it differs, or a comment. Unless noted, calls follow the shape of the dose curve; as a rule, active = well fitted curve in the direction sought with a large enough effect; inconclusive = small, poorly fitted or top-dose-only effect, or another doubt; inactive = no such curve, though single readings can be large; an effect the other way counts as inactive or inconclusive.

SMILES | VP16 counter | RORg inh | IL-1B inflam inh | SW480 rerep | MCF10A rerep
Cc1cccc(NC(=S)/N=C(\N)Nc2nc(C)c3cc(C)ccc3n2)c1 | 4.5µM* | 7.1µM* | ? | ? | 17%
COc1ccc(S(=O)(=O)N2CCCCC2)cc1NC(=O)CNc1ccccc1C(C)=O | · | · | 19 | 0% | ?
CC1(C)COC(/C=C/c2ccc([N+](=O)[O-])cc2)=N1 | ? | -32% | -102* | 16µM* | 16µM*
Cc1ccc(S(=O)(=O)CC2CSc3nc4ccccc4n32)cc1 (configuration not stated) | 1.1µM* | ? | -3 | -9% | 0%
O=C(CCCCCNc1nc(=S)[nH]c2ccccc12)N1CCN(c2ccccn2)CC1 | ? | 10µM* | · | · | ·
CC[C@H](C)[C@H](NC(=O)[C@H](C)NC(=O)[C@H](Cc1cnc[nH]1)NC(=O)[C@@H]1CCCN1C(=O)CNC(=O)[C@H](CC(C)C)NC(=O)[C@H](CC(C)C)NC(=O)[C@H](Cc1ccc(O)cc1)NC(=O)CNC(=O)[C@H](C)NC(=O)[C@H](CO)NC(=O)[C@H](CC(N)=O)NC(=O)[C@H](CC(C)C)NC(=O)[C@@H](NC(=O)[C@H](Cc1c[nH]c2ccccc12)NC(=O)CN)[C@@H](C)O)C(=O)N[C@@H](CC(=O)O)C(=O)N[C@@H](CC(N)=O)C(=O)N[C@@H](Cc1cnc[nH]1)C(=O)N[C@@H](CCCNC(=N)N)C(=O)N[C@@H](CO)C(=O)N[C@@H](Cc1ccccc1)C(=O)N[C@@H](CO)C(=O)N[C@@H](CC(=O)O)C(=O)N[C@@H](CCCCN)C(=O)N[C@@H](Cc1cnc[nH]1)C(=O)NCC(=O)N[C@@H](CC(C)C)C(=O)N[C@H](C(N)=O)[C@@H](C)O | 0% | -21% | · | · | ·
O=c1c2cccnc2[nH]c(=S)n1Cc1ccccc1 | 4µM* | 10µM* | 15 | -7% | 8%
COc1ccc(C(=O)/C=C/c2ccc(OC)c(COc3ccc(F)cc3)c2)cc1 | -12% | ? | -93* | ? | ?
CCN(CC)CCN(Cc1cc2cc(C)ccc2[nH]c1=O)C(=S)NCc1ccco1 | -10% | -15% | -61* | -1% | -6%
O=C1NC(=S)SC1=Cc1ccccc1Cl | · | · | 5 | 10% | 6.5µM*
COc1cccc(C(=O)Nc2nc3ccccc3[nH]2)c1 | 10µM* | 4µM* | -19 | 2%[9.22 µM] | 15%
CCOC(=O)C1(Cc2cccc(OC)c2)CCN(Cc2ccccc2)CC1 | -1% | -1% | -26 | -32% | 15%
COc1cc(-c2nnc(CSc3nnc(Nc4ccc(C(C)C)cc4)s3)o2)cc(OC)c1OC | -15% | 28% | -11 | 28% | 15µM*
O=C(Oc1ccccc1)N1CCC2(CC1)CN(c1ccncc1)C2 | 2% | -20% | · | · | ·
O=S1(=O)C2CC3CCC2(CN1Cc1ccccc1)O3 (configuration not stated) | 28% | 40% | · | · | ·
CC(C)(C)OC(=O)N1CCC(C(=O)Nc2ccc(C(=O)NCc3ccccc3)cc2)CC1 | · | · | 14 | 3% | ?
C=C(C)C(=O)OCC1CN2C(CCC(C)C2c2ccc(Br)cc2)C(=O)O1 (configuration not stated) | -8%[10 µM] | 2%[10 µM] | · | · | ·
Cc1nc(SCC(=O)NCC2CCCO2)c2c3c(sc2n1)CCC3 (configuration not stated) | 11% | -40% | -9 | -3% | -1%
COC(=O)CCS(=O)(=O)c1cc(Cl)ccc1Cl | 0% | -1% | -6 | -2% | 6%
CC(C)C[C@H](NC(=O)c1nc[nH]c1C(=O)NC1CCN(C(=O)OC(C)(C)C)CC1)C(=O)OCc1ccccc1 | ? | -22% | -79* | 10% | ?
CCCCc1cc(=O)oc2cc(C)c(CN3CCCC3)c(O)c12 | 1% | 0% | 6 | 5% | ?
O=c1c2ccccc2c(C=Nc2cccc(O)c2)c(O)n1-c1ccc2c(c1)OCO2 | ? | ? | ? | ? | 15µM*
N#Cc1ccsc1NC(=O)c1ccc2ncsc2c1 | · | · | -19 | · | ·
O=[N+]([O-])c1ccc(O)c(C=Nc2ccc3c(c2)OCO3)c1 | 25% | 5% | -11 | 26% | 7%
COC(=O)c1ccc(/C=C(\C#N)c2nc3ccccc3s2)cc1 | -10% | 11% | 44 | -3% | ?
COCCn1c(=S)[nH]c2cc(C(=O)N3CCN(C4CCCCC4)CC3)ccc2c1=O | · | · | 24 | · | ·
COc1ccc(OCCN2CCC(C(=O)NC(c3ccccc3)c3ccc4ccccc4n3)CC2)cc1 (configuration not stated) | · | · | -80* | · | ·
O=c1oc2ccccc2c(Nc2cccc3cccnc23)c1[N+](=O)[O-] | -20%[10 µM] | 11µM* | 7 | 2% | 4%
c1ccc2c(c1)oc1c(-c3ccc4nccn4c3)cccc12 | · | · | 23 | · | ·
